From PubChem BioAssay
RAD54 inh: inhibitors of human RAD54 branch migration; Q92698; RAD54 Holliday junction branch migration, FAM/BHQ fluorescence; inhibition, % at 10.4 µM; 360,000 tested, 0.14% active; AID 602329;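 active = mean normalized replicate activity at least 40 and at least half of replicates scoring 40 or more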;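 also: 0% = median of neutral control wells and 100% = median of positive control wells; inhibitors cause a drop in the FAM fluorescence signal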
RAD52 inh: blocks human RAD52 DNA annealing. P43351. recombinant RAD52 DNA annealing, FRET fluorescence. inhibition, % at 18.7 µM. 360,000 tested, 0.46% active. AID 651710;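 active = every replicate showing at least 50% inhibition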
N-glyco inh: blocks N-linked glycosylation in D54 reporter cells; AID 588692; D54 ERlucT glycosylation luciferase reporter, 24 h; percent of 100 nM tunicamycin response; reporter increase, % at 12.5 µM; 360,000 tested, 0.23% active;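 active = mean luciferase reporter signal, scaled so untreated is 0 and the glycosylation-blocking control 100, at or above a set limit in every replicate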;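 also: luciferase carries N-glycosylation sites so blocking glycosylation raises the light; 0% = median of neutral control wells and 100% = median of 100 nM tunicamycin wells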
PvdQ inh: blocks Pseudomonas aeruginosa PvdQ acylase activity. purified PvdQ acylase, fluorescence plate reader. inhibition, % at 10 µM. 340,000 tested, 0.063% active. AID 488965; in the data active = inhibition above about 30%, passing the limit was not always enough;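 also: 0% = vehicle neutral wells and 100% = reference inhibitor wells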
dFosB act: enhances mouse delta FosB homodimer DNA binding; P13346; purified delta FosB, TAMRA-CDK5 oligo fluorescence polarization; percent of positive-control signal above neutral wells; activation, % at 25 µM; 340,000 tested, 0.99% active;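 active = mean activation above about 17%, with every replicate also reaching it, limit read from the data, passing the limit was not always enough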
Target sequence (P13346 whole entry, looked up): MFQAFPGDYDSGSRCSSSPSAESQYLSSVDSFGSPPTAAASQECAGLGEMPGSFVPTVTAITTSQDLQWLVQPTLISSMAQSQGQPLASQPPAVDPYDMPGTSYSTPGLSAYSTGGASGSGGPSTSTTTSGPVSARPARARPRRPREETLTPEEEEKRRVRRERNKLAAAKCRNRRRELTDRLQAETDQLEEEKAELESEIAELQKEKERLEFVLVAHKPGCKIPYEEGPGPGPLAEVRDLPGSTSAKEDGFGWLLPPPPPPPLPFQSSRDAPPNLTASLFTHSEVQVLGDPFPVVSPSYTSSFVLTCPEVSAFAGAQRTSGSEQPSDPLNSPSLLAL
F508del corr: correctors of CFTR F508del function in bronchial epithelial cells; CFBE cells, YFP halide quenching; stimulated with forskolin plus potentiator P3; % fluorescence drop versus neutral controls; activity (quench increase), % at 7.58 µM; 350,000 tested, 0.36% active;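 active = mean added fluorescence quench of at least 8% versus neutral control, with both replicates also reaching 8%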;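 also: cells transiently co-express mutant CFTR-F508del with the halide-sensitive YFP; corrector assay measuring rescue of mutant channel to the surface after 24 h compound exposure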
An asterisk follows results filed as active; i = inactive; nt = not tested or not shown. A selection: hits, their analogues and other compounds. The true share with any hit is near 1.5%.

SMILES	RAD54 inh	RAD52 inh	N-glyco inh	PvdQ inh	dFosB act	F508del corr
O=C(Nc1cccc(F)c1)N1C[C@@H]2N[C@H](C1)C2c1ccc(-c2ccc(F)cc2)cc1 (stereo partly specified)	nt	51*	nt	nt	nt	-3
CC(=O)N(C)C[C@H]1Oc2ncc(C#Cc3ccccc3F)cc2C(=O)N([C@H](C)CO)C[C@@H]1C	3	3	nt	nt	nt	-2
CCc1ccc(N2Cc3ccccc3C2)cc1	nt	3	-7	7	-6	1
CN(C)C(CNC(=O)CSc1nc2sc3c(c2c(=O)n1C)CCCC3)c1ccccc1 (stereo unspecified)	5	3	33*	7	-9	4
COc1ccc(CN2[C@@H](CO)[C@@H]3c4ccccc4N(C(=O)CC(F)(F)F)C[C@@H]32)cc1	6	-23	nt	nt	nt	-1
ClCc1nc2ccccc2c2ccccc12	1	-78	63*	-7	-7	2
O=S(=O)(c1ccc(F)cc1)N1CC[C@@H]2[C@@H](CO)Nc3ccc(-c4ccc(F)cc4)cc3[C@@H]21	8	nt	nt	nt	nt	16*
O=C(NCC1CCCCC1)c1cc(Br)ccc1Cl	5	0	1	34*	-11	0
CCOC(=O)c1c(C)n(C)c2ccc(OCC(O)CNC(CC)CO)cc12 (stereo unspecified)	nt	nt	2	-7	2	nt
COc1ccc(N=c2cc(-c3ccc(OC)cc3)oc3ccccc23)cc1	nt	nt	-4	6	12	nt
CCOC(=O)Nc1sc(C)nc1-c1ccccc1	1	-11	1	-12	-1	-3
Cc1ccc(CCNC(=O)CCCn2nc(C)c3c(C)n(-c4ccc(C)cc4)nc3c2=O)cc1	-7	-2	3	-1	2	1
Cc1cccc(C)c1OCC(=O)N/N=C/c1cccnc1	2	-2	2	-16	-5	0
Cc1noc(C)c1S(=O)(=O)N(C)C[C@@H]1OCCCC[C@@H](C)Oc2ccc(NC(=O)NC3CCCCC3)cc2C(=O)N([C@@H](C)CO)C[C@@H]1C	2	-3	nt	nt	nt	-1
CO[C@H]1CN(C)C(=O)c2ccc(NC(=O)Nc3ccccc3F)cc2OC[C@H](C)N(C(C)=O)C[C@@H]1C	-12	14	nt	nt	nt	-1
O=C(Nc1ccccc1F)N1CCCCN2[C@H](CO)[C@@H](c3ccc(C4=CCCCC4)cc3)[C@H]2C1	-11	56*	nt	nt	nt	1
Cc1ccc2c(c1)cc(CN(C(=O)N1CCOCC1)C1CCCC1)c1nnnn12	nt	-12	40*	-4	-6	1
CCCCCCCCCC(=O)OCC(O)CO (stereo unspecified)	7	1	3	2	0	8.2*
C=C(NC(=O)C(=C)NC(=O)c1csc(C2=NC3c4csc(n4)C4NC(=O)c5csc(n5)C(C(C)(O)C(C)O)NC(=O)C5CSC(=N5)/C(=C/C)NC(=O)C(C(C)O)NC(=O)c5csc(n5)C3(CC2)NC(=O)C(C)NC(=O)C(=C)NC(=O)C(=C)NC(=O)C(C(C)C)NC2C=Cc3c(C(C)O)cc(nc3C2O)C(=O)OC4C)n1)C(N)=O (stereo unspecified)	nt	-6	-6	5	17*	-3
COc1ccc(/C=C/c2nc(N)nc(-c3ccccc3O)n2)cc1OC	nt	-14	1	-1	10	4
Cc1cccc(N2CCc3c2nc2ccc(Br)cc2c3N)c1	-12	-17	0	-4	33*	0
Nc1ccn([C@@H]2O[C@H](CO)[C@@H](O)[C@@H]2O)c(=O)n1	-1	-2	-2	-8	-3	19*
CCC(C)c1ccc(C2C3=C(Nc4nc(N)[nH]c(=O)c42)c2ccccc2C3=O)cc1 (stereo unspecified)	3	-7	11	1	33*	1
CCOC(=O)CSC1=C(C#N)C(c2ccc(C)s2)CC(=O)N1 (stereo unspecified)	-2	-7	21	-4	-11	8.6*
CN(C)C(=O)C[C@H]1C[C@@H]2c3cc(NC(=O)c4ccc5c(c4)OCO5)ccc3O[C@@H]2[C@H](CO)O1	5	-4	nt	nt	nt	-4
SMILES	RAD54 inh	RAD52 inh	N-glyco inh	PvdQ inh	dFosB act	F508del corr
CCC(=O)N1CC(=O)N2[C@@H](CO)[C@H](c3ccc(C#CC4CCCCC4)cc3)[C@@H]2C1	nt	8	nt	nt	nt	3
COc1ccc2c3c(cccc13)C(=O)CC2	nt	i	3	11	-91	12*
CO[C@H]1CN(C)C(=O)c2cc(NC(=O)Nc3cc(Cl)cc(Cl)c3)ccc2OC[C@@H](C)NC[C@@H]1C	nt	59*	nt	nt	nt	1
COc1ccc(C2=Nn3c(nnc3-c3ccncc3)SC2)cc1OC	2	nt	-4	4	88*	nt
COc1ccc(OC)c(NC(=O)COc2ccc(Br)cc2)c1	-2	8	-2	-5	-3	-2
O=C1c2ccccc2C(O)N1Cc1cccs1 (stereo unspecified)	-7	-16	3	-4	0	nt
Cc1cc(C)cc(C(=O)NCC(=O)OCc2cc([N+](=O)[O-])cc3c2OCOC3)c1	-15	-3	-2	-7	-5	13*
COc1cccc(-c2cc(C(=O)Nc3cnn(Cc4ccc(F)cc4)c3)no2)c1	8	nt	4	5	2	nt
COc1ccc(/C=C/C(=O)c2ccoc2)cc1	6	-21	2	40*	-5	nt
Nc1nc2c(ncn2[C@@H]2O[C@H](CNCc3ccc(F)c(N4CCOCC4)c3)[C@@H](O)[C@H]2O)c(=O)[nH]1	-13	-9	0	nt	nt	-2
COc1ccc(S(=O)(=O)Nc2ccc3c(c2)C(=O)N([C@H](C)CO)C[C@H](C)[C@H](CN(C)Cc2ccncc2)OCCCC[C@@H](C)O3)cc1	4	5	nt	nt	nt	-1
O=C(CCn1c(=S)[nH]c2cc3c(cc2c1=O)OCO3)NCc1ccccc1Cl	-3	-18	-1	-3	35*	1
C[C@H]1CN([C@@H](C)CO)C(=O)c2cc(NC(=O)Cc3ccccc3)ccc2O[C@H]1CN(C)S(=O)(=O)c1ccc(Cl)cc1	-30	12	nt	nt	nt	0
O=C(NCc1ccccc1)C1Cc2c(-c3ccc(Cl)cc3)ccnc2O1 (stereo unspecified)	-8	-7	20	nt	nt	9.2*
O=C(Nc1c2ccccc2nc2ccccc12)C(Cl)(Cl)Cl	83*	nt	93*	-2	-7	nt
C[C@H]1CCCCO[C@@H](CN(C)Cc2ccc(C(=O)O)cc2)[C@@H](C)CN([C@@H](C)CO)C(=O)c2cc(NC(=O)CCC(F)(F)F)ccc2O1	7	2	nt	nt	nt	-2
CC(=O)N(C)C[C@H]1Oc2ncc(C#Cc3ccc(F)cc3)cc2C(=O)N([C@@H](C)CO)C[C@H]1C	-4	0	nt	nt	nt	1
COc1cc2sc3cc(NCCCN4CCOCC4)ccc3c(=O)c2cc1OC	22	81*	10	-3	5	5
